Source: ChEMBL document CHEMBL1961873, “Compounds: GSK PKIS; Assays: Nanosyn kinase panel” (2012)
“And” between values parts separate entries of the source, which are not always exact repeats. Equal entries are not always repeated.

Each molecule was assayed against Vascular endothelial growth factor receptor 1 (Homo sapiens) (UniProt P17948). Details: at 0.1 µM.
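Also: values are mean percent inhibition of FLT1.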

Sequence of Vascular endothelial growth factor receptor 1 (Homo sapiens) (P17948 whole entry): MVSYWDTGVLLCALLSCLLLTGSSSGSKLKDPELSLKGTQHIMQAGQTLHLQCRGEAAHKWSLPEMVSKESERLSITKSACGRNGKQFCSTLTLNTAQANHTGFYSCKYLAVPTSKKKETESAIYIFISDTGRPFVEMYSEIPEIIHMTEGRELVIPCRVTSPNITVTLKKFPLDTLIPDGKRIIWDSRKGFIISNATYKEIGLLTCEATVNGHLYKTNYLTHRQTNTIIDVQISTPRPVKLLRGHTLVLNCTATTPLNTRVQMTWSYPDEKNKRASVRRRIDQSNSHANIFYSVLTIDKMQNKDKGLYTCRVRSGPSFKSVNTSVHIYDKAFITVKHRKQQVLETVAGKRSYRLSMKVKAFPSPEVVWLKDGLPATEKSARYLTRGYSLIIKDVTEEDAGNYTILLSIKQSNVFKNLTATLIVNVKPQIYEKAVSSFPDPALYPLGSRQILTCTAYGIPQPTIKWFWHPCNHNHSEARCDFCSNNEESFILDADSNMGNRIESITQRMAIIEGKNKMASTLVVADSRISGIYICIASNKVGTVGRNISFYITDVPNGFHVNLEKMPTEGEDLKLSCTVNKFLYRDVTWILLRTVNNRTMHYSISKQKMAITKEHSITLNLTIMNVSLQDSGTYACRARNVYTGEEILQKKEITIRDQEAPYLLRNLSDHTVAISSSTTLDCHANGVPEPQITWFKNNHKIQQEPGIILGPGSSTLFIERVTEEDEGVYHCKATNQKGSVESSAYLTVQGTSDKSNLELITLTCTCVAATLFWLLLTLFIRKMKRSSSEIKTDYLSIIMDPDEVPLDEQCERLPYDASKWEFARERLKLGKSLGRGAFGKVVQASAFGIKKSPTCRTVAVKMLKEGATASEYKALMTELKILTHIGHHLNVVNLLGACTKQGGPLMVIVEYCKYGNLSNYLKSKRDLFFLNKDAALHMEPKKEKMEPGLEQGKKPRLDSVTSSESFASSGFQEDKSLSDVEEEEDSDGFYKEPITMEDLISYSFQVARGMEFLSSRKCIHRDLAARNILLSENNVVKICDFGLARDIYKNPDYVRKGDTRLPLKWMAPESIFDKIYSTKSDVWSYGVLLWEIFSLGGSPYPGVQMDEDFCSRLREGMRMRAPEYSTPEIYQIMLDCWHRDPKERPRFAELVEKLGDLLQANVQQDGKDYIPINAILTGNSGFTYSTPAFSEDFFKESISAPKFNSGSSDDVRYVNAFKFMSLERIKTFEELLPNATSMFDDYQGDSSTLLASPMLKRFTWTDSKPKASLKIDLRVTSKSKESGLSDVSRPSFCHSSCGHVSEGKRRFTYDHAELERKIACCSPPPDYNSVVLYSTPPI

SMILES	inhibition
CC1=C(C(=O)Nc2ccc3[nH]nc(C)c3c2)C(c2ccc(C(F)(F)F)cc2)CC(=O)N1 (stereo not given)	1.04%
COc1cc(N2CCN(C(C)C)CC2)ccc1Nc1nc(Nc2cccc3ncccc23)c2cc[nH]c2n1	1.51%
COc1cc(Nc2ncc(-c3ccccc3)o2)cc(OC)c1	4.69%
COc1cccc(Nc2nccc(-c3cnn4ncccc34)n2)c1	9.62%
O=C(Nc1n[nH]c2nnc(-c3cccnc3)cc12)C1CC1	0.7%
CN1CCN(Cc2ccc(-c3cc4ncnc(Nc5ccc(OCc6cccc(F)c6)c(Cl)c5)c4s3)o2)CC1	0.35% and 1.57%
CCCNc1cccc(-n2ncc3c(N/N=C/c4ccncc4)ncnc32)c1	2.98%
CS(=O)(=O)Nc1ccc(-c2ccc3c(NC(=O)C4CC4)n[nH]c3c2)cc1	1.26%
COc1cccc(-n2ncc3c(N/N=C/c4ccc(C(=O)NCCN(C)C)cc4)ncnc32)c1	8.45%
O=C(O[C@H]1CN[C@H](C#Cc2cc3ncnc(Nc4ccc(OCc5cccc(F)c5)c(Cl)c4)c3s2)C1)N1CCOCC1	1.9%
O=C(O[C@H]1CN[C@H](C#Cc2cc3ncnc(Nc4ccc5c(cnn5Cc5ccccc5)c4)c3s2)C1)N1CCOCC1	-2.71%
CCn1c(-c2nonc2N)nc2cncc(C(=O)NCCNC)c21	2.02%
O=C(O[C@H]1CN[C@H](C#Cc2cc3ncnc(Nc4ccc5c(ccn5Cc5cc(F)ccc5F)c4)c3s2)C1)N1CCOCC1	0.98%
c1ccc(-c2n[nH]cc2-c2ccnc(-c3ccc(OCCn4ccnc4)cc3)c2)nc1	5.66%
COc1cc2c(cc1Nc1nc(Nc3cccc(F)c3C(N)=O)c3cc[nH]c3n1)N(C(=O)CN1CCN(C(C)C)CC1)CC2	-1.2%
